Measured values published in the supplement of paper PMC3724861.
The sample as a whole holds a higher share of hits than the screen did. No count for the full screen is at hand. Values without a mark were called inactive.

Test system: T1, Caupolican (Caup) homeodomain DNA-binding domain
T1 sequence: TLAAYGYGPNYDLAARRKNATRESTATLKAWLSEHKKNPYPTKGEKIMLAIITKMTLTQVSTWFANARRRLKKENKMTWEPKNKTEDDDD
Test: PBM E-score (8-mer, recovered from the published 9-mer minima) (E-score (dimensionless, -0.5 to 0.5)); Drosophila protein; higher = stronger relative binding preference, active = 0.31 or more
Procedure: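 Protein binding microarray (PBM): in vitro transcribed/translated Caupolican (Caup) homeodomain DNA-binding domain (residues 214-303) applied at 100 nM to a universal 8-mer PBM array (Agilent AMADID 015681). The 8-mer enrichment score (E-score, range -0.5 to 0.5) was computed, and each 9-mer score is the minimum E-score of its two constituent 8-mers. The E-score is the same for a 9-mer and its reverse complement; 0.31 is the stated binding threshold.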

Point of comparison: AGTACAGA, “PBM E-score” value 0.138. Against it:
- AGATGTAT — higher, 0.29
- AGATGTAG — higher, 0.244
- GGATGTAA — higher, 0.299
- CCGCGTTA — lower, -0.054
- GATCTAGA — lower, -0.0194
- CTACTACA — higher, 0.305
- GCACTACA — higher, 0.176
- GTACTAAA — higher, 0.229
- ATACTACC — lower, 0.0922
- CAGTTTCG — lower, -0.0432
- CAGCTACG — lower, -0.101
- CTGTACAC — higher, 0.284
- CTGTACAG — higher, 0.164
- ATCTACAT — higher, 0.29
- ATGTACCG — higher, 0.287
- GGGTACAC — higher, 0.14
- CAGTACAC — higher, 0.288
- ATGTACGC — higher, 0.29
- TCCGCAAA — lower, -0.0879
- CCCTTTCA — lower, -0.126
- ACCCATCG — lower, -0.0141
- GCCGTCCC — lower, -0.25
- GCTTCCAC — lower, -0.182
- ACCCGCAT — lower, 0.00073
- CCACTCGG — lower, -0.158
- AAAGAAGC — lower, -0.0635
- GGGGTACA — lower, 0.0877
- TAGACGGA — lower, -0.0225
- CTCCAGTC — lower, -0.121
- CCAGTGGA — lower, -0.117
- AAAGGTAC — lower, 0.12
- CGTACAGA — higher, 0.142
- GGTACATA — higher, 0.282
- CGTACATC — higher, 0.263
- CAGACGCC — lower, -0.147
- CCGGTCAA — lower, -0.0503
- GGATCCCA — lower, -0.0305
- ATTGTTCA — higher, 0.184
- ATTGTTCC — lower, 0.112
- CCTGTTCC — lower, 0.0821
- CCTGTTCA — higher, 0.15
- CATGGGGG — lower, -0.157
- ATGGGAAG — lower, -0.07
- GGTAGACA — lower, 0.117
- CGTAGACA — lower, 0.122
- ATTCATGG — lower, -0.039
- ATACAGGA — lower, 0.13
- CCACATGC — lower, 0.0879
- ATACATCG — higher, 0.273
- ATTCATGC — lower, 0.0406
- ATCCATGA — lower, 0.0343
- CTACATCC — higher, 0.189
- ATGCATGC — lower, 0.107
- AAAATTAA — lower, 0.0601
- TATCGTAA — lower, 0.114
- ACGACTTC — lower, 0.0231
- CCGCAGAA — lower, -0.0611
- CGTCGGCC — lower, -0.224
- GCGCTGCC — lower, -0.257
- CCAGAGAG — lower, -0.172
- CGCTTCAA — lower, -0.0124
- CTATTGTC — lower, 0.0455
- GAGGTACC — lower, -0.137
- AGTTGTAC — higher, 0.308
- CGTTGTAG — higher, 0.154
- ACTTGTAG — higher, 0.297
- ACTTGTGC — lower, 0.0346
- GCTTGGAC — lower, -0.0623
- GCCTGTAC — higher, 0.164
- CCTTGTGC — lower, 0.0734
- CTTTGTAC — higher, 0.229
- GCCCCTCA — lower, -0.223
- CGAACGTC — lower, -0.121
- ATTGAAAA — lower, 0.0968
- CAAGTTCA — lower, 0.0645
- GTCATTTA — higher, 0.184
- AGCGAGCG — lower, -0.0955
- GATATGAC — lower, 0.0792
- CATGAAGA — lower, 0.0832
- GATGGCGA — lower, -0.0291
- AGAGTCGG — lower, -0.0944
- CAGTTAAC — lower, -0.00501
- CATTGTAG — lower, 0.0869
- GATTGTAC — higher, 0.235
- CATTCCAC — lower, -0.0122
- GCAAGAAC — lower, 0.00872
- ACAAGTGG — higher, 0.205
- ACAAGTTC — higher, 0.233
- CCAAGTAG — lower, -0.0584
- ACAAGAAT — higher, 0.307
- GCAAGTTA — lower, 0.0766
- CCAAGTAA — lower, 0.0669
- GCAAGTAA — higher, 0.173

For TGATGTAA, the “PBM E-score” value was 0.36 (active).
In the case of AGATGTAA, the “PBM E-score” value is reported as 0.336 (active).
For ATACTACA, the “PBM E-score” value was 0.364 (active).
With GTACTACA the “PBM E-score” value was 0.376 (active).
GTGTACAC was tested, and the “PBM E-score” value was 0.389 (active).
ATGTACAC was tested, and the “PBM E-score” value was 0.441 (active).
ATGTACAT was tested, and the “PBM E-score” value was ≥ 0.469 (active).
ATGTACAG was tested, and the “PBM E-score” value was 0.343 (active).
In the case of AGTACATA, the “PBM E-score” value is reported as 0.381 (active).
With CGTACATA the “PBM E-score” value was 0.336 (active).
CTTGTTCA was tested, and the “PBM E-score” value was 0.33 (active).
For CTTGTTCC, the “PBM E-score” value was ≥ 0.337 (active).
In the case of TGTAGACA, the “PBM E-score” value is reported as ≥ 0.313 (active).
In the case of ATACATGG, the “PBM E-score” value is reported as 0.422 (active).
In the case of ATACATGA, the “PBM E-score” value is reported as 0.4 (active).
In the case of ATACATGC, the “PBM E-score” value is reported as 0.374 (active).
With CTACATGC the “PBM E-score” value was 0.369 (active).
CCTTGTAG was tested, and the “PBM E-score” value was 0.322 (active).
With ACTTGTAC the “PBM E-score” value was 0.407 (active).
CCTTGTAC was tested, and the “PBM E-score” value was 0.399 (active).
GCTTGTAC was tested, and the “PBM E-score” value was 0.38 (active).
For CATTGTAC, the “PBM E-score” value was 0.323 (active).
For ACAAGTAG, the “PBM E-score” value was 0.351 (active).
For ACAAGTTA, the “PBM E-score” value was 0.325 (active).
ACAAGTAA was tested, and the “PBM E-score” value was 0.331 (active).
In the case of ACAAGAAC, the “PBM E-score” value is reported as 0.316 (active).
